These results are taken from ChEMBL document CHEMBL3988442, “University of Dundee, Small-Polar-MMV Screening Library” (2021).

SMILES strings stand for the structures. For some assays here: Potency and affinity values are given separately.

What all share (parameters): scale not given: direction of the effect not stated beside the values
Test [1] concerns the target Protein translocase subunit SecA (Escherichia coli (strain K12)) (UniProt P10408). Kind of test: Assay to Identify E. coli SecA ATPase Inhibitors. It counts as functional. Conditions: 30 µM.
Test [2] deals with T1, Ubiquitin-activating enzyme e1, putative (Leishmania donovani (strain BPK282A1)) (UniProt E9BSI1).
T1 sequence (whole entry): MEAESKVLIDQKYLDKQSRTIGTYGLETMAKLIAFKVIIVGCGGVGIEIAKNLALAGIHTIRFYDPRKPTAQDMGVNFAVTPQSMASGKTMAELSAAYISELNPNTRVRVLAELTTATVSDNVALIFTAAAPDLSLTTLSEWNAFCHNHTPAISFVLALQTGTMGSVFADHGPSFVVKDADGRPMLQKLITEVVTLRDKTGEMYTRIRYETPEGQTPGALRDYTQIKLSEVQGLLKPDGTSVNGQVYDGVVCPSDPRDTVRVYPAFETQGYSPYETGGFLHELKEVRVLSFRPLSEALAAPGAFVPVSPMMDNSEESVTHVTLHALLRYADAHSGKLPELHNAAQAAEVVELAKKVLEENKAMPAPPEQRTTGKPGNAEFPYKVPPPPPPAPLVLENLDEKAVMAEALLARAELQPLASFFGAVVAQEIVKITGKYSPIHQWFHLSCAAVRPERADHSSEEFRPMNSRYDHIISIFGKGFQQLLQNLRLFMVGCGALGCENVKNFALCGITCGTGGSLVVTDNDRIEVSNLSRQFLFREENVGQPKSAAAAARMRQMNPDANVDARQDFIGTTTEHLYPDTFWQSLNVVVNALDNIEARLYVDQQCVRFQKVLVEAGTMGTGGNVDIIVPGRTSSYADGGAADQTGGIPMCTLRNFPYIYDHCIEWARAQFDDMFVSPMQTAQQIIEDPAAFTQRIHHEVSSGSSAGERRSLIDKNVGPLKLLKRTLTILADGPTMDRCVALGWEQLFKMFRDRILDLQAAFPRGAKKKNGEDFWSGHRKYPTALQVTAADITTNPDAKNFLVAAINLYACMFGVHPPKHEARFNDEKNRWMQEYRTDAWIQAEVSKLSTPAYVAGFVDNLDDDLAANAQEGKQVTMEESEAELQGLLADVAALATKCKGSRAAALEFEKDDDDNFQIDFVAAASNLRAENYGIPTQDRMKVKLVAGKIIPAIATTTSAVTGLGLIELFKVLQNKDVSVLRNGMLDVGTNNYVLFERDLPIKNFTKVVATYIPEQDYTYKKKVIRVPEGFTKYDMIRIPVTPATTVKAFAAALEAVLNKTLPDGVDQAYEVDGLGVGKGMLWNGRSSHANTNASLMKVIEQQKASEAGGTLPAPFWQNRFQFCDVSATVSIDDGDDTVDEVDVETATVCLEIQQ
Kind of test: Leishmania donovani Ubiquitin Activating Enzyme (LdE1). The class given is functional. The settings on record: 30 µM.

The target of test [3] is T2, Aspartate--tRNA(Asp/Asn) ligase (Mycobacterium tuberculosis (strain ATCC 25618 / H37Rv)) (UniProt P9WFW3). Further: in the data most compounds retested in dose-response had high values.
T2 sequence (whole entry): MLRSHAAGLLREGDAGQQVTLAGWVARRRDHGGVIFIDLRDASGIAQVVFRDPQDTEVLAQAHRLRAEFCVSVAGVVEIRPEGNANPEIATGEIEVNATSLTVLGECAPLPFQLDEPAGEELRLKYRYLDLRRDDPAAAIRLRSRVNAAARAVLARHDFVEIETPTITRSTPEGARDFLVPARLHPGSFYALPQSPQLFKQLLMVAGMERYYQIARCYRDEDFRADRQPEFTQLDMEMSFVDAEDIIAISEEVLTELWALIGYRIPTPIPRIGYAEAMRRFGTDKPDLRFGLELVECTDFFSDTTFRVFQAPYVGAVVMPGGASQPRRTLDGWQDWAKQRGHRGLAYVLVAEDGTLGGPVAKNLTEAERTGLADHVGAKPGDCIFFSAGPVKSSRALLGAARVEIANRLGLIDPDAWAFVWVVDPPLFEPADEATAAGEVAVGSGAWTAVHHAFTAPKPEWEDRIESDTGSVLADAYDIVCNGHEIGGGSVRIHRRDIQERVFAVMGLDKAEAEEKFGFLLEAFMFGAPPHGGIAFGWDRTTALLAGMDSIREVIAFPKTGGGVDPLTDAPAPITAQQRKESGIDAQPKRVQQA
Kind of test: Assay for Asp RNA synthetase-1 from Mycobacterium tuberculosis. The class given is functional. Conditions: 30 µM.

Test [4] deals with AMP-activated protein kinase, AMPK (Homo sapiens) (UniProt P54646+O43741+P54619+Q9UGJ0+Q9Y478+Q13131+Q9UGI9). Kind of test: AMP-dependent Kinase enzyme assay. An in vitro enzyme assay that detects ADP turnover that is directly proportional to AMPK activity. This uses naive AMPK that is activated during the assay with MK-8722. The class given is functional. Conditions: 30 µM.
The target of test [5] is Sialic acid-binding Ig-like lectin 9 (Homo sapiens) (UniProt Q9Y336). Kind of test: Hs-Siglec9 ALPHAscreen SOP 20170721. The settings on record: 10 µM.
In another test the test system is Trypanosoma cruzi. Kind of test: Trypanosoma cruzi phosphomannomutase and mannose-1-phosphate guanylyltransferase assay. The class given is functional. The settings on record: 10 µM.
Test [6] has as its target T3, Arginase-2, mitochondrial (Homo sapiens) (UniProt P78540).
T3 sequence (whole entry): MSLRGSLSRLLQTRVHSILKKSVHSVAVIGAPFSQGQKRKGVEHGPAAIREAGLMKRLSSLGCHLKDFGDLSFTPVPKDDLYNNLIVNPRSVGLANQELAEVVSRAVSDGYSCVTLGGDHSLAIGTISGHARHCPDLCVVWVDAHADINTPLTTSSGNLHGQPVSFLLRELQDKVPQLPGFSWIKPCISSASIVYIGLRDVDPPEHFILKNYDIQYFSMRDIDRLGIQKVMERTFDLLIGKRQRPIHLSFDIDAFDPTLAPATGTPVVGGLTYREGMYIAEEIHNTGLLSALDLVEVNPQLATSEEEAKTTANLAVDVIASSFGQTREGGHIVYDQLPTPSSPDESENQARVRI
Kind of test: in vitro enzyme assay to detect the production of urea directly proportional to the activity of Arginase II. Further: in the data most compounds retested in dose-response had high values. The class given is functional. The settings on record: 33.3 µM.

The target in test [7] is T4, Proteasome subunit beta (Trypanosoma cruzi) (UniProt O96673).
T4 sequence (whole entry): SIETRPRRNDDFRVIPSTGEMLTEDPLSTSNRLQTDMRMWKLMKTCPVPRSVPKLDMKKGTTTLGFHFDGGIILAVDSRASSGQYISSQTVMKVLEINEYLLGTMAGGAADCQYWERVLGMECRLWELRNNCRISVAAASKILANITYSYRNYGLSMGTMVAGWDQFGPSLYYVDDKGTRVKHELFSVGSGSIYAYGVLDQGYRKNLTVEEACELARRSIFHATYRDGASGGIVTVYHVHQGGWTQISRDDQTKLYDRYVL
Kind of test: Trypanosoma cruzi proteasome chymotrypsin-like activity (TcProtChymo) assay. Further: in the data most compounds retested in dose-response had high values. The class given is functional. The settings on record: 9.37 µM.

The species entered for another test is Homo sapiens. Kind of test: To identify inhibition of the IFN signalling (Jak-Stat) pathway via expression of an eGFP reporter gene under the control of an IFN-stimulated response element (ISRE) containing MxA promoter. It counts as functional. Conditions: 30 µM.
Test [8] has as its target Shiga toxin 2 (Escherichia coli O157:H7) (UniProt P09385+P09386). Kind of test: E. coli 0.157:H7 Shiga Toxin SOP - stx2 screening assay. It counts as functional. Conditions: 30 µM.
In test [9] the target is T5, Tyrosyl-tRNA synthetase, putative (Trypanosoma cruzi (strain CL Brener)) (UniProt Q4DSP6).
T5 sequence (whole entry): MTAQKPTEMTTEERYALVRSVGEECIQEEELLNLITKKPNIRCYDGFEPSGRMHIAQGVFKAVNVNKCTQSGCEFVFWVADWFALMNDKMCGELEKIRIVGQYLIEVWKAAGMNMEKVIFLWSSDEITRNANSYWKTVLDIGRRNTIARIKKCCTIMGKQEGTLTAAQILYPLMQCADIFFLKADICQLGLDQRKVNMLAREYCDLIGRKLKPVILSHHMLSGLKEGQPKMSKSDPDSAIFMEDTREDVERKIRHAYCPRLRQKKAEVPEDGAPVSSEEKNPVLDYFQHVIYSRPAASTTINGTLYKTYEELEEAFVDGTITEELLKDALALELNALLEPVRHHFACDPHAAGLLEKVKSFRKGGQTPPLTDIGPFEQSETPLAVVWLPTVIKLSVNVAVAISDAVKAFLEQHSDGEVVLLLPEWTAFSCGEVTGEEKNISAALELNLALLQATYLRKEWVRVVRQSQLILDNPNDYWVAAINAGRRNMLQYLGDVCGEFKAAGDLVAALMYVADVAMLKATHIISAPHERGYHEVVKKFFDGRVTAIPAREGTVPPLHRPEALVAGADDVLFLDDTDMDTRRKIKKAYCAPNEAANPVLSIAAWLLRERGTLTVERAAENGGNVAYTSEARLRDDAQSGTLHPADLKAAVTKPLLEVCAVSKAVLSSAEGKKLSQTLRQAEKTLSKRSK
Kind of test: Trypanosoma cruzi tyrosyl tRNA synthetase (TcYRS) _High Tyrosine SOP. Further: in the data most compounds retested in dose-response had high values. It counts as functional. Conditions: 30 µM.

Test [10] addresses T5, Tyrosyl-tRNA synthetase, putative (Trypanosoma cruzi (strain CL Brener)). Kind of test: Trypanosoma cruzi tyrosyl tRNA synthetase (TcYRS) SOP. The class given is functional. Conditions: 30 µM.
The target in test [11] is Chromo domain-containing protein 1 (Saccharomyces cerevisiae (strain ATCC 204508 / S288c) (Baker's yeast)) (UniProt P32657). Kind of test: ScCHD-1 Enzyme Inhibition Assay. Further: in the data most compounds retested in dose-response had high values. The class given is functional. Conditions: 30 µM.
Sequence of Chromo domain-containing protein 1 (Saccharomyces cerevisiae (strain ATCC 204508 / S288c) (Baker's yeast)) (P32657 whole entry, the tested form may be a part): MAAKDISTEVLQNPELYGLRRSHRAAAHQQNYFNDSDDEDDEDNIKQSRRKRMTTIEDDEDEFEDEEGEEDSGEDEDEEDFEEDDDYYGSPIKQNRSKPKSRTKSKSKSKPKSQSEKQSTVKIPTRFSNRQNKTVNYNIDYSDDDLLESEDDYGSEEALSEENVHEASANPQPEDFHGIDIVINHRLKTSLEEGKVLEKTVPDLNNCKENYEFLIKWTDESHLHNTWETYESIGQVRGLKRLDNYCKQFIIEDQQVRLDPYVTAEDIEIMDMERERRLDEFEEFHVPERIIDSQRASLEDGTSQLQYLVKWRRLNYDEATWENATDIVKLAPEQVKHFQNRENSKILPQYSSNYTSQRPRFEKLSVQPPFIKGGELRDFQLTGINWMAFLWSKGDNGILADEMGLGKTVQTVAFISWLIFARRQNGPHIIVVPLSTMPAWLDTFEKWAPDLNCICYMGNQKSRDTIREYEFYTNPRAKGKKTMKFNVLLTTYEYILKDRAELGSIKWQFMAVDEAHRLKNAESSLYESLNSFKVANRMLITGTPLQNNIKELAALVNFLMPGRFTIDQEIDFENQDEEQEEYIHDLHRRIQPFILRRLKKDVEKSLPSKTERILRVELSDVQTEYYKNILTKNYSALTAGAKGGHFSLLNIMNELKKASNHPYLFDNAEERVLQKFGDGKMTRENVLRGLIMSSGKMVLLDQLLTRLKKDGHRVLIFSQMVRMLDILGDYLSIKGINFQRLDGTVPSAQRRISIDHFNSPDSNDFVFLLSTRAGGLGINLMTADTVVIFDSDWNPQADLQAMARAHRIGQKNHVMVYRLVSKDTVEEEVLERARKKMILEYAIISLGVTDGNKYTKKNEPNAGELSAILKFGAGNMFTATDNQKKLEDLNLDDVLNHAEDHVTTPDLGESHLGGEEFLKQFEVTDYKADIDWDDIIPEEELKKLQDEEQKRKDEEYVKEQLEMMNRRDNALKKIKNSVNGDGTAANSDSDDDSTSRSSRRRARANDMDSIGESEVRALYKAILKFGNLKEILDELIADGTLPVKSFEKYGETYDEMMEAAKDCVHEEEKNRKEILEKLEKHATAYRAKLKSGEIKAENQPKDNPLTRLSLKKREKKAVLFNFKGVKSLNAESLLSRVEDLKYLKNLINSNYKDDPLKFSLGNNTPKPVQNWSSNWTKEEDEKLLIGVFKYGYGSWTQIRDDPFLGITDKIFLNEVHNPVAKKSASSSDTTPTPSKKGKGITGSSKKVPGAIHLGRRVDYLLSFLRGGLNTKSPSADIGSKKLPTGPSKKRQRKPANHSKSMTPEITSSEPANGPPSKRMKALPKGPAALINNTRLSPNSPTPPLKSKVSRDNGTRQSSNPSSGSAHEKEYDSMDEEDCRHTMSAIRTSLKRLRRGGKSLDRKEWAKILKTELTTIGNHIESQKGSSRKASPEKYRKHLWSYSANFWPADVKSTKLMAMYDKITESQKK

Sequence of Sialic acid-binding Ig-like lectin 9 (Homo sapiens) (Q9Y336 whole entry): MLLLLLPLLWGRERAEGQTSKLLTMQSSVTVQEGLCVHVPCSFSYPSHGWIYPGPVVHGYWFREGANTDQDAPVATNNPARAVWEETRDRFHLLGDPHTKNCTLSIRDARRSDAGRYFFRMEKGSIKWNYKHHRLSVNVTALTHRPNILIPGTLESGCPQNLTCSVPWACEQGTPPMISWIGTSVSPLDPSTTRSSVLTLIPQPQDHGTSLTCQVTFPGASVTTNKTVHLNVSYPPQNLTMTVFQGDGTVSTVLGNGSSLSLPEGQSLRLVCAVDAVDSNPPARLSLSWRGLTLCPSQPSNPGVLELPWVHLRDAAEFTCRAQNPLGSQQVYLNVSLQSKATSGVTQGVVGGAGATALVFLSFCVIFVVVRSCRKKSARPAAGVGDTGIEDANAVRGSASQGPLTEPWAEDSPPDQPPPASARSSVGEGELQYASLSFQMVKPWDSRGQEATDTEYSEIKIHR
Sequence of Protein translocase subunit SecA (Escherichia coli (strain K12)) (P10408 whole entry): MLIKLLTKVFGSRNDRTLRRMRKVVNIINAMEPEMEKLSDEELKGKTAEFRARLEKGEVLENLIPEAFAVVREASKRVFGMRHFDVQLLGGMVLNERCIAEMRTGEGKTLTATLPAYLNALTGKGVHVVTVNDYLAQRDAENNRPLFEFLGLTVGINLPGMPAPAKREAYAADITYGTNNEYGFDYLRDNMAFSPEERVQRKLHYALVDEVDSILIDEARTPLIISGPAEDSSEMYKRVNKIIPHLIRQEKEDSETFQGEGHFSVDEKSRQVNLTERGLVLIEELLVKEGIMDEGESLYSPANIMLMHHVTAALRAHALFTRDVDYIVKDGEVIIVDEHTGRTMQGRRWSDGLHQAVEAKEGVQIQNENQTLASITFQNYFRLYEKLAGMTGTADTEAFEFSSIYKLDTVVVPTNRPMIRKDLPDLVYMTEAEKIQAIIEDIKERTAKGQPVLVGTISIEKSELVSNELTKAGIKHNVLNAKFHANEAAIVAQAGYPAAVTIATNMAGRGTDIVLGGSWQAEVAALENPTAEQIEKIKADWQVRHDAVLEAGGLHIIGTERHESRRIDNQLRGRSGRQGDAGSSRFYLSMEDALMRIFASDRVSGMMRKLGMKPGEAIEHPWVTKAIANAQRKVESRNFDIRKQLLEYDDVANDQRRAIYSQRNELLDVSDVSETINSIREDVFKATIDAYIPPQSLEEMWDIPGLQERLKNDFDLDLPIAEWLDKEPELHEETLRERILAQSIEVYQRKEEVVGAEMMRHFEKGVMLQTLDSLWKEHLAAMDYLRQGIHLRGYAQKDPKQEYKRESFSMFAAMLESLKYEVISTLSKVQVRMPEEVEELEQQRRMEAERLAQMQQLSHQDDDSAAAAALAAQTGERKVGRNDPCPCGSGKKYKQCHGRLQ

Take `c1ccc(CN2C[C@@H]3CCCO[C@@H]3[C@H](Nc3ccccn3)C2)nc1`: the Percent Effect was -6.38% in test [1]; 5.41% in test [2]; 3.79% in [3]; -2.17% in test [4]; 3.76% in test [5]; 0.88% in the test with Trypanosoma cruzi. Moreover, the Percent Effect is 3.23% in test [6]; 8.15% in test [7]; -12.7% in the test filed under Homo sapiens; 8.28% in test [8]; 6.45% in test [9]; 16.1% in test [10]. Also, the Percent Effect in test [11] was -2.77%.
`COCCN1CCC2(COCc3cnc(N4CCOCC4)nc32)C1` (stereo not given): the Percent Effect in test [1] is -9.09%; in [2] it was 2.67%; in test [3] it was -3.07%; in [4], 7.61%; in test [5], -2.45%; with Trypanosoma cruzi, -5.91%. Moreover, the Percent Effect was -2.1% in test [6]; 2.03% in [7]; 21.1% in the test listed under Homo sapiens; -12% in test [8]; -4.25% in test [9]; -1.28% in test [10]. Further, the Percent Effect in test [11] is -8.27%.
As for `CCn1ccnc1CN1CCCN(C(=O)Cc2ccc(C)nc2)CC1`, the Percent Effect in [1] was -2.41%; in test [2] it was 5.2%; in test [3] it was 1.82%; in [4], 5.72%; in test [5] it was 3.18%; with Trypanosoma cruzi it was 2.45%. For the same compound, the Percent Effect in test [6] is 3.16%; in test [7], 10.4%; in the test listed under Homo sapiens, -0.845%; in test [8], 6.49%; in [9], -0.952%; in [10], 0%. Besides, the Percent Effect in test [11] is -16.3%.
In the case of `Cn1c(=O)n(C)c2cc(C3SCC(=O)Nc4ccsc43)ccc21` (stereo not given), the Percent Effect in test [1] was -5.92%; in test [2], 6.67%; in test [3], -5.4%; in test [4], -13.6%; in [5], -2.48%; with Trypanosoma cruzi it was 7.27%. Besides, the Percent Effect was -11.8% in test [6]; 12.9% in [7]; 37.1% in the test filed under Homo sapiens; -33.2% in test [8]; 4.23% in [9]; 12.8% in test [10]. The Percent Effect in test [11] is -7.83%.
With `O=C(Cc1ccccc1)N1CCN(Cc2noc(C3CC3)n2)CC1`, the Percent Effect in [1] was -1.81%; in test [2], 11.4%; in test [3], -2.26%; in test [4] it was 0.817%; in test [5] it was 1.57%; in the test with Trypanosoma cruzi, -4.62%. Moreover, the Percent Effect in test [6] was -3.23%; in [7], 12.9%; in the test listed under Homo sapiens, -5.12%; in test [8], 0.476%; in [9], 7.29%; in [10] it was 15.2%. Besides, the Percent Effect in test [11] was -22.4%.
